D2 PAM-1: positively modulates the human D2 dopamine receptor allosterically. potentiation, % at 10 µM. HEK293 T-REx D2, calcium flux, EC20 dopamine potentiation. P14416. AID 485347. 0.34% of 340,000 active;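 active = potentiation over 3 SD above the plate norm, cut at about 30% in these data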; also: 0% is about no effect
Target sequence (P14416 whole entry, looked up): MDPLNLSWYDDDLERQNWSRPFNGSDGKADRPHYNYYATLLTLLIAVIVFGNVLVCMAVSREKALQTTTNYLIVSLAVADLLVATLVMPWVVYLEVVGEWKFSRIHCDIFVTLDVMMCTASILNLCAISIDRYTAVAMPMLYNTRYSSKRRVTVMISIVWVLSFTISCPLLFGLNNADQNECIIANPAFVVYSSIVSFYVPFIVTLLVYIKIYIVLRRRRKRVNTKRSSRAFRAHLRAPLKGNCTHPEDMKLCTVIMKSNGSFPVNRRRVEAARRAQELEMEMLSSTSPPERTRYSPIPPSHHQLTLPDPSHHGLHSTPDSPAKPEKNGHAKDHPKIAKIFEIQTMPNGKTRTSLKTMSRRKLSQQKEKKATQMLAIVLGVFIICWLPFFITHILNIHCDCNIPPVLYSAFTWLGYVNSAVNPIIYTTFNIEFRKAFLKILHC
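Primary screen. Calcium kinetics in induced HEK293 T-REx D2 cells: compound pre-addition 180 s, EC20 dopamine, 180 s more.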
D2 ag-1: activates the human D2 dopamine receptor. P14416. HEK293 T-REx D2 cells, calcium flux agonist mode. activation, % at 2 µM. 0.53% of 340,000 active;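 active = activation over 3 SD above normal in the single-dose calcium agonist read, cut at about 30% in these data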; also: 0% is about no effect
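Agonism is scored from calcium flux in a force-coupled, inducible HEK293 cell line expressing D2, read kinetically for 180 s after compound addition against dopamine controls.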
D2 ag-2: activates the human D2 dopamine receptor. activation, % (test concentration not listed). DiscoveRx PathHunter D2 beta-arrestin, luminescence, 90 min; 100% = 57 uM dopamine signal. 0.084% of 360,000 active. P14416; in the data active = activation above about 40%; inconclusive = between about 15% and that limit
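DiscoveRx PathHunter D2 beta-arrestin cells (2,100/well) attached overnight, then compound-stimulated 90 min at 37 C in HBSS/10 mM HEPES/0.1% Tween-20 buffer; beta-galactosidase complementation read by luminescence after 1 h at ambient temperature. Dopamine 57 uM final (EC100) as control.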
D2 antag: antagonists of human D2 dopamine receptor | HEK293 TREx D2 cells, calcium flux, dopamine EC80 | inhibition, % at 10 µM | 2% of 340,000 active | AID 485344; in the data active = inhibition above about 30%; inactive = below that, where a call was filed; also: 0% is about no effect
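Tetracycline-induced HEK293 TREx cells expressing D2 receptor forced-coupled to calcium signalling, loaded with no-wash calcium dye. Compounds added and calcium flux read 180 s, then dopamine added at EC80 and read a further 180 s.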
D2 PAM-2: human D2 receptor positive allosteric modulation. P14416. DiscoveRx D2 beta-arrestin cells, luminescence, 90 min; 100% = 57 uM dopamine signal. potentiation, % (concentration not given with the values). 0.23% of 360,000 active. AID 624464; in the data active = potentiation above about 50%; inconclusive = mostly about 30% to 49%
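PathHunter D2 cells, attached overnight at 37 deg C, received compound in DMSO plus dopamine at EC20 (50 nM final) for 90 min at 37 deg C. Beta-arrestin recruitment was read as luminescence after 1 h with detection reagent at ambient temperature.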
Starred values were filed as active, the others as inactive; ? = inconclusive; nt = no result shown; ! = a repeat was not active. Most compounds without a hit are left out; they make up all but 2.4% or so of the library.

SMILES	D2 PAM-1	D2 ag-1	D2 ag-2	D2 antag	D2 PAM-2
COc1cccc(C2SCC(=O)Nc3c2c(C)nn3-c2ccc(C)c(Cl)c2)c1OC (centres undefined)	0	nt	nt	nt	nt
Cc1ccsc1C(=O)C1CCCN(Cc2c(C)nn(C(C)C)c2C)C1 (centres undefined)	-18	-1	-2	57*	-12
Cc1ccc2c(=O)n(-c3cccc(Cl)c3)c(=O)[nH]c2c1	-3	-1	nt	nt	nt
C=CCn1c(O)c(C(C)=NCCN2CCOCC2)c(=O)[nH]c1=O	-5	1	1	39*	-3
O=C(Nc1ccccc1C(F)(F)F)c1cccn(Cc2ccccc2)c1=O	6	1	nt	nt	nt
Cc1ccccc1CN1C(=O)CN=C(c2ccccc2)c2cc(Cl)ccc21	-12	2	nt	nt	nt
O=S1(=O)N(CCN2CC=C(c3c[nH]c4cc(F)ccc34)CC2)c2cccc3c2N1CCC3	-25	2	12	64*	-20
O=C(NCc1ccc(C(=O)N2CCC3(CC2)OCCO3)cc1)c1ccc2c(c1)OCO2	5	0	-2	-22	-7
Nc1c([N+](=O)[O-])cc(F)c(N2CCNCC2)c1Br	11	-4	1	10	-12
Cc1ccc(-c2cc(-c3ccccc3)cc(-c3ccccc3)[n+]2-c2ccccc2)cc1	-3	2	11	38*	11
CCOc1ccccc1NC(=O)c1cccn(Cc2ccccc2C)c1=O	12	1	nt	nt	nt
COc1ccc(NC(=O)CN2C(=O)C(C)N=C(c3ccccc3F)c3cc(Cl)ccc32)c(OC)c1 (centres undefined)	0	0	nt	nt	nt
CCCCCCNC(=O)N[C@H](Cc1ccc(O)cc1)C(=O)NCCC[C@H]1CN2C(=NC[C@H]2CCC)N1CC1CCC1	7	1	nt	34*	nt
Cc1ccc(C(C)C)c(OCC#CCN2CCCC2)c1	-26	-1	4	35*	61*
CCN1CCN(c2ccc(N)c(C)c2)CC1	-9	0	-2	49*	-12
Cc1cc(C)cc(-n2c(=O)[nH]c3ccccc3c2=O)c1	2	1	nt	nt	nt
Cn1c(=O)n(C)c2cc(CNCCc3ccccc3)ccc21	nt	3	nt	nt	nt
CS(=O)(=O)Nc1ccc(Cc2noc(-c3ccc4[nH]cc(CCN)c4c3)n2)cc1	-6	9	nt	40*	nt
N#Cc1c(Br)n(C2OC(CO)C(O)C2O)c2ncnc(N)c12 (centres undefined)	nt	nt	70*	nt	?
CCOc1ccc(CN(CCc2ccc3c(c2)OCO3)Cc2cccc(C)c2)cc1	-23	nt	nt	nt	nt
CCn1cc(C(=O)O)c(=O)c2ccc(C)nc21	4	0	-6	41*!	-6
COc1cc2ccc(=O)oc2c2ccoc12	2	0	0	-31	-36
CCOc1ccc(C2C(C#N)=C(N)Oc3c2c(=O)oc2ccccc32)cc1 (centres undefined)	-4	-1	-3	31*	-11
COc1ccc(C)cc1NC(=O)c1cccn(Cc2ccccc2Cl)c1=O	7	1	nt	nt	nt
Cc1cc(NCCN)nc2ccccc12	-21	3	-6	58*	-20
SMILES	D2 PAM-1	D2 ag-1	D2 ag-2	D2 antag	D2 PAM-2
CC[C@@H](CO)NC(=O)[C@@H]1C=C2c3cccc4[nH]cc(c34)C[C@H]2N(C)C1	nt	nt	42*	nt	?
CN1CCN(c2c(F)cc([N+](=O)[O-])c(N)c2Br)CC1	-19	0	-4	35*	-16
COc1c(C)cc(C(=O)C2CCCN(Cc3cccc(C)n3)C2)cc1C (centres undefined)	-6	38*	-5	5	-16
CN1CCN(c2ccccc2N)CC1	-6	1	0	-12	-14
CC1CCN(C(=O)COC(=O)c2cn(C)c3ccccc23)CC1	-18	0	-1	3	-4
CN1CC(C(=O)c2ccccc2)C(c2ccccc2)C1 (centres undefined)	-29	1	3	35*	-14

Assay outcomes (PubChem BioAssay)
